Assay [1] deals with Voltage-gated inwardly rectifying potassium channel KCNH2 (Homo sapiens) (UniProt Q12809). The assay is described as follows: qHTS Assay for Small Molecule Inhibitors of the Human hERG Channel Activity (AID 588834).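 Note: lower thallium flux fluorescence means stronger hERG block; nearly all actives have a fitted effect of over 50% in size.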 Note: potency is the fitted concentration of half-maximal effect. An outline of the steps:
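Cells were infected with hERG-BacMam virus for 4 hrs at room temperature, grown overnight, then seeded at 2000/well. After dye loading and roughly 10 min compound treatment, thallium influx was triggered and fluorescence recorded.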

Assay [2] has as its target Mitogen-activated protein kinase 10 (Mus musculus) (UniProt Q61831). Kind of assay: JNK3 AlphaScreen Assay (AID 530; active = well fitted curve in either direction with a large enough effect, not every such curve was filed as active;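 note: kinase came from lysate of stimulated human HepG2 cells; signal reports phosphorylation of biotinylated GST-cJun 1-79 at Ser73 with 10 µM ATP; % is set by controls: 0 for no effect and ±100 for the full control effect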). The gist of the method:
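qHTS titrations with 15 min compound pre-incubation before adding ATP (10 uM final). Read-out: AlphaScreen of Ser73-phosphorylated biotin-GST-cJun using HepG2 lysate JNK3 activated by IL-1β and TNFα.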

Assay [3] is described as follows: Cell Viability - LYMP2-004 (AID 966).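 Note: plate controls were DMSO only for no effect and tetraoctylammonium bromide control for full effect; nearly all actives have a fitted effect of over 65% in size.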 An outline of the steps:
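qHTS cytotoxicity: human lymphoblastoid line, 24 hr compound treatment, 37 C, complete medium. Viability read as cellular ATP via luciferase luminescence; tetraoctylammonium bromide served as positive control.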

A short description of assay [4]: Cell Viability - LYMP2-019 (AID 973).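 Note: 0% = DMSO alone and full effect = 92 µM tetraoctylammonium bromide; nearly all actives have a fitted effect of over 55% in size.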 The gist of the method:
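Cytotoxicity is scored as a concentration-dependent drop in cellular ATP after cells (2500/well) receive compound for 24 hr at 37 C. Tetraoctylammonium bromide serves as positive control.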

The nature of assay [5]: Cell Viability - LYMP2-021 (AID 974).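 Note: compound exposure lasts 24 hours at 37 °C; % is set by controls: 0 for no effect and ±100 for the full control effect; nearly all actives have a fitted effect of over 55% in size.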 The gist of the method:
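Loss of cellular ATP, measured with a luciferase-based CellTiter-Glo readout, serves as the toxicity signal in human lymphoblastoid cells treated for 24 hours at 37 C. Potency is reported as AC50 from a standard Hill model.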

Assay [6] in a line: Cell Viability - LYMP2-023 (AID 975).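 Note: cellular ATP measured by luciferase luminescence as viability proxy; plate controls were DMSO only for no effect and 92 µM tetraoctylammonium bromide control for full effect; nearly all actives have a fitted effect of over 55% in size.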 The gist of the method: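 Steps: seed 2500 human lymphoblastoid cells per well, incubate 5 hr at 37 C, add compound for 24 hr at 37 C, add CellTiter-Glo, hold 30 min at room temperature, read luminescence. AC50 derived by Hill modelling.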
A short description of assay [7]: Cell Viability - LYMP2-002 (AID 977).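 Note: compound exposure lasted 24 h at 37 °C; plate controls were DMSO only for no effect and 92 µM tetraoctylammonium bromide for full effect.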 An outline of the steps: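 Human lymphoblastoid cells (2500/well) in complete medium were preincubated 5 hr at 37 C, then exposed to compounds for 24 hr at 37 C. Intracellular ATP was read by CellTiter-Glo luminescence; AC50 came from Hill-equation concentration-response fits.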
Assay [8] is described as follows: Cell Viability - LYMP2-007 (AID 979).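 Note: cells exposed to compound for 24 h before reading; 0% = DMSO only and the negative end = 92 µM tetraoctylammonium bromide; nearly all actives have a fitted effect of over 60% in size.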 An outline of the steps: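 Cells are seeded at 2500 per well and rested 5 hr. Compounds are then added over a concentration series for 24 hr at 37 C. CellTiter-Glo is added for 30 min at room temperature before luminescence reading.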
A short description of assay [9]: Cell Viability - LYMP2-014 (AID 983).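 Note: plate controls were DMSO only for no effect and 92 µM tetraoctylammonium bromide for full effect; nearly all actives have a fitted effect of over 50% in size.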 The gist of the method: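 Cells are plated at 2500/well and left 5 hr at 37 C. Compounds are added across a concentration range and incubated 24 hr at 37 C in complete medium. CellTiter-Glo is added, and luminescence is read after 30 min at room temperature.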
The nature of assay [10]: Cell Viability - LYMP2-018 (AID 985).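 Note: compound exposure lasted 24 hr at 37 °C; plate controls were DMSO only for no effect and tetraoctylammonium bromide at 92 µM for full effect; nearly all actives have a fitted effect of over 50% in size.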 An outline of the steps: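 Seed 2500 lymphoblastoid cells per well, incubate 5 hr at 37 C, add compound and incubate 24 hr at 37 C, add CellTiter-Glo, wait 30 min at room temperature, then read luminescence.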
Assay [11] in a line: Cell Viability - LYMP2-020 (AID 986).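 Note: plate controls were DMSO only for no effect and tetraoctylammonium bromide at 92 µM for full effect; nearly all actives have a fitted effect of over 55% in size.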 An outline of the steps:
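Seed 2500 cells per well and incubate 5 hr at 37 C. Add compounds at a concentration series and incubate 24 hr at 37 C. Add CellTiter-Glo, wait 30 min at RT, read luminescence, and fit a Hill curve for AC50.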

Assay [12] can be described thus: Cell Viability - LYMP2-022 (AID 987). An outline of the steps: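 Cells were seeded at 2500 per well, rested 5 hr at 37 C, and treated with titrated compounds for 24 hr at 37 C. Cellular ATP was then quantified by luciferase luminescence, and AC50 values were derived from Hill-modelled concentration-response curves.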
Assay [13] can be described thus: Cell Viability - LYMP2-026 (AID 989). Note: % is set by controls: 0 for no effect and ±100 for the full control effect; nearly all actives have a fitted effect of over 50% in size. An outline of the steps: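 Cells are seeded at 2500 per well and held 5 hr at 37 C. Compounds are added in concentration series for 24 hr, then CellTiter-Glo reagent is applied and luminescence read.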
The nature of assay [14]: qHTS assay for small molecule antagonists of retinoid X receptor alpha signaling (AID 588546).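 Note: cells stimulated with 9-cis-retinoic acid as agonist; % is set by controls: 0 for no effect and ±100 for the full control effect.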 The conditions noted are these: HEK293T RXRa-UAS-bla, beta-lactamase ratio, antagonist mode; measured here: W530 green channel, cytotoxicity proxy. The gist of the method: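 Beta-lactamase reporter inhibition, read as CCF4 fluorescence ratio (ex 405, em 460/530 nm) after 2 h at RT. HEK293T UAS-bla cells, 2500/well, were stimulated with 9-cis-RA at 500 or 100 nM final alongside test compound for 18 h at 37 C.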

A short description of assay [15]: Cell Viability - Jurkat (AID 426;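 active = dose-dependent loss of cell ATP signal giving a full or clear fitted curve, ranked by lower potency value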; note: potency is the fitted concentration of half-maximal effect). The following applies: qHTS. An outline of the steps:
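Cells of the human T-cell leukemia line Jurkat (E6-1) are seeded at 5000 per well, treated with compound across a concentration range for 40 hours at 37 °C, then lysed with CellTiter-Glo; luminescence reports ATP.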

Assay [16] is described as follows: Cell Viability - Hek293 (AID 427;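 active = compounds whose dose-response curve shows a full or clear partial loss of cell viability, called from curve shape rather than a numeric limit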;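 note: potency is the fitted concentration of half-maximal effect; cells exposed to compound for 40 hours at 37 °C before reading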). The conditions noted are these: qHTS. The gist of the method: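 AC50 values derive from Hill-modelled concentration-response of ATP-based luminescence, normalized between DMSO-only and 100 uM tamoxifen controls. Cells were exposed in complete culture medium for 40 hr at 37 °C before detection.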
Assay [17] is described as follows: Cell Viability - NIH 3T3 (AID 541).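 Note: plate controls were DMSO alone for no effect and tamoxifen positive control for full effect; nearly all actives have a fitted effect of over 25% in size.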 The following applies: NIH 3T3 cell viability, qHTS; activity change, negative = cytotoxicity: at 92.2 µM (top of the series). The gist of the method:
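Cells seeded at 1000/well, rested 5 hr at 37 °C, then dosed and incubated 40 hr at 37 °C. CellTiter-Glo added, 20 min room temperature, luminescence read. AC50 by Hill fit.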

A short description of assay [18]: Cell Viability - H-4-II-E (AID 543). Note: % is set by controls: 0 for no effect and ±100 for the full control effect; nearly all actives have a fitted effect of over 35% in size. An outline of the steps: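 Cells seeded at 1500 per well and rested 5 hr; compounds added; 40 hr incubation at 37 °C; CellTiter-Glo added, 20 min at room temperature; luminescence read. Hill-equation fits gave AC50.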
Assay [19] is described as follows: Cellular Toxicity (caspase-3) NIH 3T3 (AID 666).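 Note: caspase signal read after 16 h compound exposure; 0% = DMSO basal and 100% = 100 µM tamoxifen stimulation.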 The gist of the method: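 Cells were plated at 1000 per well and incubated 5 hr at 37°C, then compound was added for 16 hr. Caspase-Glo 3/7 reagent followed for 20 min at room temperature before luminescence was read.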
Assay [20] in a line: qHTS assay for small molecule agonists of retinoid X receptor alpha signaling (AID 588544). The following applies: HEK293T RXRa-UAS-bla, beta-lactamase reporter, 18 h; 530 nm emission.

Where “and” joins values, the source holds several entries; their conditions need not be identical. Equal entries are not always repeated. Results filed as inconclusive are left out. Calls of active or inactive are those of the source. Unless noted, calls come from the whole dose curve; as a rule, active = well fitted curve in the direction sought with a large enough effect; inconclusive = small, poorly fitted or top-dose-only effect, or another doubt; inactive = no such curve, though single readings can be large; an effect the other way counts as inactive or inconclusive. Bounds are passed on as bounds.

Chain of Voltage-gated inwardly rectifying potassium channel KCNH2 (Homo sapiens) (Q12809 whole entry, looked up): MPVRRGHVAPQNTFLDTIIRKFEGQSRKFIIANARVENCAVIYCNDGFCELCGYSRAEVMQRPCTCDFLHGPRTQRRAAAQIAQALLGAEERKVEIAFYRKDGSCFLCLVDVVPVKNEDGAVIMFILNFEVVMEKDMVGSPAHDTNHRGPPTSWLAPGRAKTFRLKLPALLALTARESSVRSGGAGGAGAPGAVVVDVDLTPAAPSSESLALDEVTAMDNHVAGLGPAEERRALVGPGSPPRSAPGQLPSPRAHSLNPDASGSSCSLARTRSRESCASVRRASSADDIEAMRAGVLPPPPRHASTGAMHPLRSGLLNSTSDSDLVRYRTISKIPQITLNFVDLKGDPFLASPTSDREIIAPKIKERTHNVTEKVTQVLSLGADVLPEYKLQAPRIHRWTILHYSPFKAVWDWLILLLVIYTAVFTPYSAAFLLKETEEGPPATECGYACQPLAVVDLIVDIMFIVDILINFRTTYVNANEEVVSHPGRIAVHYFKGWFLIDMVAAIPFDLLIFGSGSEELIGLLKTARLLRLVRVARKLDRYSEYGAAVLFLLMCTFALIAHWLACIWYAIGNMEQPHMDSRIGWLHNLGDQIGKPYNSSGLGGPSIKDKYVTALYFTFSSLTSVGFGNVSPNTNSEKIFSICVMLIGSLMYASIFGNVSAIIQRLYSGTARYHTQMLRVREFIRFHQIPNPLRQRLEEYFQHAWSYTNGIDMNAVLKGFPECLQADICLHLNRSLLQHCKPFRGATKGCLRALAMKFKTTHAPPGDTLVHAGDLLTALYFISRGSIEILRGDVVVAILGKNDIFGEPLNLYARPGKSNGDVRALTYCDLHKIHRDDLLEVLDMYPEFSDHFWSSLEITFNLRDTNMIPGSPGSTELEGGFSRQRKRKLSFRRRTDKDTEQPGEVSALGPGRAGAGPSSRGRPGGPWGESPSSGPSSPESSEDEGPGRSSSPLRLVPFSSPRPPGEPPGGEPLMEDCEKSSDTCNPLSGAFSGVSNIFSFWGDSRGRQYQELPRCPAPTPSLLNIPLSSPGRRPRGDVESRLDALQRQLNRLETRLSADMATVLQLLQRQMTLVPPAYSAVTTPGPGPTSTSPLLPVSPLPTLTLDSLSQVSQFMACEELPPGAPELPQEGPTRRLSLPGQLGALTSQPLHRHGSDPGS

With `S=C(S)N1CCCC1`, the Potency in assay [1] is 3.55 µM (active).
As to `CN1C[C@H](C(=O)N[C@]2(C)O[C@@]3(O)C4CCCN4C(=O)[C@H](Cc4ccccc4)N3C2=O)C[C@@H]2c3cccc4[nH]cc(c34)C[C@H]21` (stereo partly drawn), the Potency in [1] is 11.2 µM (active).
Take `COC1=CC(=O)O[C@@H](/C=C/c2ccc3c(c2)OCO3)C1`: the compound was called inactive in assay [2]. Further, the Potency result in assay [3], in assay [4], in assay [5], in assay [6], in [7] and in assay [8] was “inactive” throughout. Further, the Potency result in assay [9], in assay [10], in assay [11], in assay [12], in assay [13] and in [1] was “inactive” in each case. Moreover, the max response in assay [14] is 10.1%.
For the compound `CC(C)(c1ccccc1)c1ccc(O)cc1`, the Potency in [15] and in [16] was > 92 µM (inactive) in each case. The call in assay [2] and in assay [19] was inactive. For the same compound, the activity change, negative = cytotoxicity in assay [17] is -17.8% (inactive). Moreover, the Potency entry in assay [18], in assay [3], in assay [4], in assay [5], in assay [6] and in assay [7] was “inactive” each time. Also, the Potency result in assay [8], in assay [9], in [10], in assay [11], in [12] and in assay [13] was “inactive” each time. Further, the max response in assay [20] was -10.3% and -15.2%; in assay [14], -11.5%.
In the case of `CCCCOCCOP(=O)(OCCOCCCC)OCCOCCCC`, the Potency in [15] and in assay [16] was > 92 µM (inactive) in each case. Further, the outcome in assay [2] and in assay [19] was inactive. In addition, in assay [17], the activity change, negative = cytotoxicity is -4.02% (inactive). In addition, the Potency entry in [18], in assay [3], in assay [4], in assay [5], in assay [6] and in [7] was “inactive” each time. The Potency result in assay [8], in assay [9], in assay [10], in [11], in [12] and in [13] was “inactive” in each case. Moreover, the max response in assay [20] was -10.8% and -2.33%; in assay [14], 2.76% and -5.2%.
For `N#CCCCl`, the Potency in assay [15] and in assay [16] was > 92 µM (inactive) each time. For the same compound, the outcome in assay [2] and in assay [19] was inactive. Also, the activity change, negative = cytotoxicity in [17] was -5.02% (inactive) and -15.1% (inactive). The Potency entry in assay [18], in [3], in assay [4], in assay [5], in [6] and in [7] was “inactive” each time. Besides, the Potency entry in assay [8], in assay [9], in assay [10], in [11], in assay [12] and in assay [13] was “inactive” each time. Besides, the Potency entry in assay [1] is “inactive”. For the same compound, the max response was 5.05% and -2.32% in assay [20]; 2.8% and 0.773% in [14].
`Nc1ccc(Br)cc1`: the Potency in assay [15] and in assay [16] was > 92 µM (inactive) in each case. Besides, the compound was called inactive in assay [2] and in assay [19]. The activity change, negative = cytotoxicity in assay [17] is -14.1% (inactive). Besides, the Potency result in assay [18], in [3], in [4], in [5], in assay [6] and in [7] was “inactive” in each case. The Potency result in [8], in [9], in [10], in [11], in assay [12] and in assay [13] was “inactive” throughout. Further, in assay [1], the Potency result is “inactive”. In addition, the results for the max response in assay [20] and in [14] were 1.14% and 3.4%, respectively.
For the compound `CCOP(=S)(OCC)SCSC(C)(C)C`, the Potency in [15] and in assay [16] was > 92 µM (inactive) each time. Also, the compound was classed as inactive in assay [2] and in assay [19]. Besides, the activity change, negative = cytotoxicity in assay [17] is 1.25% (inactive). Further, the Potency entry in assay [18], in assay [3], in [4], in [5], in [6] and in assay [7] was “inactive” each time. Further, the Potency entry in assay [8], in assay [9], in assay [10], in assay [11], in assay [12] and in assay [13] was “inactive” throughout. For the same compound, the max response in assay [20] was 19.7% and -0.121%; in assay [14] it was -10.4% and -6.52%.
Take `Nc1c(Cl)c(Cl)nc(C(=O)O)c1Cl`: the Potency in assay [15] and in [16] was > 92 µM (inactive) throughout. The call in assay [2] and in assay [19] was inactive. In addition, the activity change, negative = cytotoxicity in assay [17] is -10.1% (inactive). For the same compound, the Potency entry in [18], in [3], in assay [4], in assay [5], in assay [6] and in [7] was “inactive” in each case. For the same compound, the Potency entry in assay [8], in assay [9], in [10], in assay [11], in assay [12] and in assay [13] was “inactive” throughout. Also, the Potency entry in [1] was “inactive”. For the same compound, the max response is 27.1% in [20]; 15% and 5.55% and 11.1% in [14].

These data come from PubChem BioAssay (NCATS).
